# CYP2C9 inhib: human CYP2C9 inhibition | CYP2C9 Supersomes, luciferin-H conversion, luminescence | hit rate 20% among 96,000 | P11712 | inhibition, % at 5 µM;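 active means blocking of liver enzyme CYP2C9 beyond about 50% at 5 µM, limit read from the data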
# CYP2C9 activ: activators of human CYP2C9; hit rate 1.4% among 96,000; recombinant CYP2C9, luciferin-H conversion, luminescence; hits give high values; factor 1 = untreated enzyme, 0 = blocked; P11712; activation factor at 5 µM;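 active means activation factor of 2 or more for CYP2C9 at a 5 µM dose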
# PLAP act: human PLAP activation | P05187 | purified PLAP enzyme, luminescent substrate read-out; hits give high values | activation fold at 20 µM | hit rate 1.2% among 96,000 | AID 696; in the data active means activation fold above about 2
# CYP2C19 inhib: blocks human cytochrome P450 2C19; P33261; CYP2C19 Supersomes, luciferin-H EGE luminescence, 30 min; inhibition, % at 5 µM; hit rate 21% among 96,000;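 active means CYP2C19 inhibition above a set limit at 5 µM in the primary screen, cut at about 50% in these data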
# Target sequence (P33261 whole entry, looked up): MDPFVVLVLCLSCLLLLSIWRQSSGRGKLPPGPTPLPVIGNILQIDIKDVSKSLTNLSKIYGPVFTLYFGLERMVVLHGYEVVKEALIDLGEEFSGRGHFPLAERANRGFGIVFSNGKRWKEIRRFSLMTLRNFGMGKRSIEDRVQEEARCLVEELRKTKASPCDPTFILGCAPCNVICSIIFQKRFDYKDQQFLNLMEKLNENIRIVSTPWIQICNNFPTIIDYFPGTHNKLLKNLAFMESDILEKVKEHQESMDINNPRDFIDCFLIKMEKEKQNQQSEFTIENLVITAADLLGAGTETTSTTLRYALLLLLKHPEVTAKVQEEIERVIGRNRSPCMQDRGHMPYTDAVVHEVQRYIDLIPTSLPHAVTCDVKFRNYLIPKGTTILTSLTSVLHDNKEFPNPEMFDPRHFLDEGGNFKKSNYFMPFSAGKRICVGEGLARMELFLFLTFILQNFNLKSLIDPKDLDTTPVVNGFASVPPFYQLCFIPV
# CYP2C19 act: activators of human cytochrome P450 2C19. AID 1025. 96,000 tested, under 10 active. P33261. activation factor at 5 µM. recombinant CYP2C19, luciferin-H EGE luminescence; hits give high values; 0 = fully inhibited enzyme, 1 = untreated enzyme;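 active means activation factor of at least 2 at 5 µM in the primary screen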
# Numbers stand for hits; i = inactive; nt = no result shown. This is a sample that favours compounds with a hit; in the whole collection about 31% have one here.
SMILES,CYP2C9 inhib,CYP2C9 activ,PLAP act,CYP2C19 inhib,CYP2C19 act
COc1cc(CNc2ccc3[nH]c(=O)[nH]c3c2)ccc1OCC(=O)NC(C)(C)C,i,i,i,i,i
O=C1CN(C(=O)CSc2nnc(C3CC3)n2-c2ccccc2)c2ccccc2N1,i,i,i,i,i
COc1ccc(C2C=C(c3ccc(Br)s3)Nc3ncnn32)cc1OC (stereo unspecified),50.1,i,i,97.9,i
O=C1CSC(c2ccccc2F)N1c1cc(Cl)ccc1O (stereo unspecified),i,i,i,84,i
CC(NCc1ccc(N(C)C)cc1)C1CC2CCC1C2 (stereo unspecified),i,i,i,86,i
N#CC1=C(N)Oc2cc(N)ccc2C1C1CCCCC1 (stereo unspecified),i,i,i,84,i
Cc1cc(C)nc(NC2=NCC(=O)N2c2ccc(F)c(Cl)c2)n1,i,i,i,i,i
O=c1cc(O)nc(SC23CC4CC(CC(C4)C2)C3)[nH]1,i,i,i,i,i
O=C1CSC(c2ccncc2)N1Cc1ccco1 (stereo unspecified),i,i,i,i,i
Cc1ccc2cc(CN(Cc3ccco3)C(=O)c3cccs3)c(=O)[nH]c2c1,i,i,i,i,i
COc1ccc(-c2oc3ccccc3c(=O)c2OC(=O)c2ccc(C)cc2)cc1,89,i,i,84,i
CC(C)CCNC(=O)C1CCN(C(=O)N(C)C)CC1,i,i,i,i,i
COc1ccc(OC)c(S(=O)(=O)Nc2ccccc2C)c1,i,i,i,87,i
CCCCCOC(=O)Cc1c(O)c2ccccc2n(C)c1=O,i,i,i,78.9,i
COc1ccc(CNC(=O)C(C#N)c2nc3ccccc3nc2N2CCN(C)CC2)cc1 (stereo unspecified),i,i,i,58,i
O=C(CCCNS(=O)(=O)c1ccccc1)NCc1ccco1,i,i,i,i,i
CS(=O)(=O)N1CCN(C(=O)C2c3ccccc3Oc3ccccc32)CC1,50.3,i,i,96.6,i
Cc1ccc(OCc2nc(C#N)c(NCc3ccco3)o2)cc1,100,i,i,90,i
O=C(NCc1ccco1)C1CCCN(S(=O)(=O)c2ccc(Cl)cc2)C1 (stereo unspecified),i,i,i,i,i
CC(=O)N1CCc2cc(S(=O)(=O)NCCN3CCC(C)CC3)ccc21,i,i,i,51,i
CCOC(=O)c1cnc(SCC(=O)Nc2cc(C(F)(F)F)ccc2N2CCOCC2)nc1N,i,i,i,i,i
COc1ccccc1NC(=O)c1sc2nc(Cc3ccccc3)cc(C(F)(F)F)c2c1N,i,i,i,i,i
CCOc1ccccc1N1CCN(Cc2ccc(Br)s2)CC1,52,i,i,i,i
CCOc1ccc(S(=O)(=O)NCCC(=O)OCN2C(=O)c3ccccc3C2=O)cc1,i,i,i,70,i
c1ccc2c(Cn3ccnc3)c[nH]c2c1,84.3,i,i,86.0,i
SMILES,CYP2C9 inhib,CYP2C9 activ,PLAP act,CYP2C19 inhib,CYP2C19 act
C=CCn1c(O)c(C=Nc2ccc(Cc3ccncc3)cc2)c(=O)[nH]c1=S,83,i,i,88,i
COc1cc(NC(=O)CC2NCCNC2=O)cc(OC)c1 (stereo unspecified),i,i,i,i,i
COc1ccc(OC)c(S(=O)(=O)Nc2ccccc2C(=O)O)c1,i,i,i,i,i
O=C(NC(NC(=S)Nc1ccccc1C(=O)O)C(Cl)(Cl)Cl)c1cccc([N+](=O)[O-])c1 (stereo unspecified),71,i,i,i,i
CC(SC1=NCCS1)C(=O)Nc1nnc(-c2ccc(Br)cc2)s1 (stereo unspecified),57,i,i,i,i
N#Cc1cccc(C(c2nnnn2C2CCCC2)N2CCCCCC2)c1 (stereo unspecified),i,i,i,i,i
O=C(CC1(O)C(=O)N(C/C=C/c2ccccc2)c2ccccc21)c1ccccn1 (stereo unspecified),82,i,i,92,i
Cc1ccc(-c2csc(=S)n2CC(=O)OCC(=O)NCc2ccc(F)cc2)cc1,87,i,i,80,i
O=C(COc1ccc(Cl)cc1Cl)Nc1ccc(Cl)cn1,i,i,i,58,i
Cc1ccccc1-n1nnnc1-c1ccccc1,i,i,i,70,i
COc1ccccc1NC(=O)CN(C)S(=O)(=O)c1cc(C)ccc1OC,63,i,i,94,i
O=C(Nn1c(-c2ccc(F)cc2)nc2ccccc2c1=O)C1CCCCC1,64,i,i,i,i
CCC(=O)c1ccc(N2CCCCCC2)c(F)c1,52.3,i,i,68.3,i
N/C(=N\OC(=O)c1ccc(Cl)cc1)c1ccccn1,i,i,i,i,i
COC(=O)c1ccccc1CON1C(=O)C(C)(C)N(OCc2ccccc2C(=O)OC)C(=O)C1(C)C,i,i,i,i,i
Cc1nc(C(=O)Nc2cccc(Cl)c2)nn1-c1cc(OC(C)C)c(Cl)cc1Cl,70,i,i,62,i
CC(C)CCOc1ccc(Cl)cc1CN1CCOCC1,i,i,i,55.9,i
COc1ccc(C(=O)NN)cc1COc1ccc(Br)cc1,50,i,i,96,i
O=[n+]1c2c(n([O-])c3cc(F)c(F)cc31)CCCC2,i,i,i,i,i
O=C(O)CCN1/C(=C/C=Nc2ccccc2)Oc2ccccc21,i,i,i,i,i
CCn1c(CS(=O)Cc2ccc(Cl)cc2Cl)nnc1SCc1c(Cl)cccc1Cl (stereo unspecified),i,i,i,i,i
CCc1ccccc1-n1c(SCC(=O)Nc2ccc3c(c2)OCCO3)nc2[nH]ncc2c1=O,61,i,i,54,i
O=C(c1cc(-c2ccccc2)nc2ccccc12)N1N=C(C(F)F)CC1(O)C(F)F (stereo unspecified),100,i,i,82,i
C=CCN1C(=O)C(O)(CC(=O)c2ccc(N)cc2)c2ccccc21 (stereo unspecified),i,i,i,60,i
O=C(Oc1cccc([N+](=O)[O-])c1)c1cc(-c2ccccc2)nc2ccccc12,i,i,i,i,i
SMILES,CYP2C9 inhib,CYP2C9 activ,PLAP act,CYP2C19 inhib,CYP2C19 act
COc1ccc(OC)c(S(=O)(=O)NCCC2=CCCCC2)c1,89,i,i,100,i
CCOC(=O)c1sc(NC(=O)C2CC=CCC2C(=O)O)nc1C (stereo unspecified),i,i,i,i,i
CCOc1ccc(-c2cc(N)n(S(=O)(=O)c3ccc(OC)cc3)n2)cc1,i,i,i,i,i
CCN(CC)S(=O)(=O)c1ccc(C(=O)Oc2ccc3c(c2)OCO3)cc1,i,i,i,i,i
CC(=O)c1c(C)[nH]c(C(=O)NCc2ccccc2)c1C,i,i,i,i,i
O=C(O)C1CSC2(c3ccc4c(c3)OCCO4)CCC(=O)N12 (stereo unspecified),i,i,i,i,i
O=C(Nc1nc2ccccc2[nH]1)C1CCCO1 (stereo unspecified),i,i,2.5,i,i
O=C(Nc1ccc(N=Nc2ccccc2)cc1)c1ccc(Cl)cc1Cl,i,i,i,i,i
COc1ccc(CNC(=O)Nc2cccc(C)c2)cc1,i,i,i,i,i
O=S(=O)(c1cccc(-c2nnc(SCc3ccc(Cl)cc3)o2)c1)N1CCCCC1,87.3,i,i,69.4,i
Cn1c(CNC(=O)Cc2ccc3c(c2)OCO3)nnc1SCc1ccccc1,i,i,i,i,i
COc1ccc(NC2=CC(=O)CC(c3ccccc3)C2)c(OC)c1 (stereo unspecified),i,i,i,62,i
O=C(CS(=O)c1cccc(Cl)c1)Nc1ccccc1Cl (stereo unspecified),i,2.6,i,59.7,i

# Assay outcomes (PubChem BioAssay)
